# Screening data (PubChem)
# Shown is part of a subset that was picked to be rich in hits.
# NRP1-CendR mod: modulators of CendR peptide binding to NRP-1, primary screen, biochemical, fluorescence polarization, uHTS; Neuropilin-1 (Homo sapiens), O14786; FAM-RPARPAR peptide binding to NRP-1; inhibition, % at 25 µM; 360,000 tested, 0.85% active; AID 602438, 2012;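 active = inhibition or corrected inhibition above about 18%, plus a signal ratio from 0.5 to 1.5, limit read from the data, passing the limit was not always enough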
# ALR inh: inhibitors of human ALR sulfhydryl oxidase, primary screen, biochemical, H2O2 detection, HRP-luminol luminescence, single point | 290,000 tested, 3.8% active | FAD-linked sulfhydryl oxidase ALR (Homo sapiens), P55789 | inhibition, % (concentration not given with the values) | purified ALR, DTT oxidation;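 active = mean replicate inhibition above about 79%, with every replicate also reaching it, limit read from the data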
# ERp5 block: inhibitors of ERp5-driven insulin aggregation, primary screen, biochemical, turbidity, absorbance 650 nm, single point; 90 min; inhibition, % at 9.99 µM; 350,000 tested, 0.05% active; AID 651711, 2012;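 active = mean replicate inhibition above about 25%, with every replicate also reaching it, limit read from the data, passing the limit was not always enough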
# PglD inh: C. jejuni PglD acetyltransferase inhibitors, primary screen, biochemical, DTNB colorimetric, single point. purified PglD enzyme, DTNB colorimetric CoA detection. inhibition, % at 12.5 µM. 360,000 tested, 0.098% active. AID 602405, 2012; in the data active = inhibition above about 16%, passing the limit was not always enough
# PDI inh: inhibitors of human PDI, primary screen, biochemical, turbidity, single point, plate reader; Protein disulfide-isomerase (Homo sapiens), P07237; PDI insulin aggregation turbidity, A650, 90 min; inhibition, % at 10 µM; 350,000 tested, 0.052% active;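 active = mean inhibition across replicates of 30% or more, whatever share of single replicates reach that level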
# Target sequence (P07237 whole entry, looked up): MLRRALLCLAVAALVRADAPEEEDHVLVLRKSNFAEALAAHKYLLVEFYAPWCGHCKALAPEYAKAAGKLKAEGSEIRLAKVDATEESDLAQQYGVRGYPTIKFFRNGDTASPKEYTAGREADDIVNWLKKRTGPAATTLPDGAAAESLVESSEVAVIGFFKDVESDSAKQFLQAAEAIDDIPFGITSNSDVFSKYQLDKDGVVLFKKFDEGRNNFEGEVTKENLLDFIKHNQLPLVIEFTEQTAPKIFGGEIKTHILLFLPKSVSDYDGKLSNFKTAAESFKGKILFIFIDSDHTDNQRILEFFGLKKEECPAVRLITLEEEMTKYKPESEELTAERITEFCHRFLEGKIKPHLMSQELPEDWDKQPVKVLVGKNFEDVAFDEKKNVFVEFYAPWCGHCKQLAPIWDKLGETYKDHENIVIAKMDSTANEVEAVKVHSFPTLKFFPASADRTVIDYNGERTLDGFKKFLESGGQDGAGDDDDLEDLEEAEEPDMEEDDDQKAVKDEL
# ARNT-TACC3 inh: disruptors of ARNT/TACC3 protein interaction, primary screen, biochemical, AlphaScreen, single concentration; Transforming acidic coiled-coil-containing protein 3 (Homo sapiens), Q9Y6A5; inhibition, % at 9.99 µM; 390,000 tested, 0.66% active; AID 623870, 2012; AlphaScreen His-ARNT PAS-B/GST-TACC3 binding, luminescence; TACC3 fragment carries E629A point mutation;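 active = mean inhibition of replicates at least 50% and at least half of replicates each reaching 50%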;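 note: 0% = complete ARNT plus TACC3 wells and 100% = ARNT alone without TACC3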
# * = called active by the depositor; nt = not tested or not shown.
SMILES,NRP1-CendR mod,ALR inh,ERp5 block,PglD inh,PDI inh,ARNT-TACC3 inh
CCCC#Cc1ccc([C@H]2[C@@H](CO)N3C(=O)CN(S(=O)(=O)Cc4ccccc4)C[C@@H]23)cc1,nt,nt,-19,nt,nt,nt
COC(=O)C1=C(C(=O)OC)[C@@H]2N(C)c3ccc(OC)cc3[C@@]23C[C@@H](C(=O)OC)N(C(=O)CC(C)C)C3=N1,26*,12,-1,-5,-4,10
C[C@@H]1CN([C@@H](C)CO)C(=O)c2cccc(NC(=O)c3ccncc3)c2O[C@@H]1CN(C)S(=O)(=O)c1ccc(F)cc1,nt,nt,4,1,nt,10
CCOC(=O)C(C)Sc1nc2ccccc2c(=O)n1CC (stereo unspecified),42*,0,nt,7,-7,0
COc1cc(/C=C2/SC(=O)NC2=O)ccc1OC(=O)c1ccco1,8,22,-3,-2,0,-5
CSC1=NSC2=NC(=O)/C(=C/c3coc4ccc(O)cc4c3=O)C(=N)N12,137,22,-1,nt,3,13
Cc1cc(-c2n[nH]c(=S)n2CC(C)C)cs1,-5,44,1,nt,8,-28
O=C(CN1CCOc2ccccc21)NCc1ccccc1,4,98*,-2,5,nt,-10
CCC(=O)N(C)C[C@@H]1Oc2cc(/C=C/c3ccccc3)ccc2S(=O)(=O)N([C@H](C)CO)C[C@H]1C,nt,nt,-2,2,nt,8
Oc1ccc(/C=N/NC(=S)Nc2cccnc2)c(O)c1,2,nt,nt,nt,-9,65*
CO[C@@H]1CN(C)C(=O)c2ccc(NC(=O)C3CC3)cc2OC[C@@H](C)N(C(=O)c2cccnc2)C[C@@H]1C,nt,nt,-4,2,nt,-5
Cc1ccc(NC(=O)CSc2nc(=O)n(CCCN3CCOCC3)c3c2CCCC3)cc1F,8,97*,4,2,6,3
CN(CC(=O)Nc1ccc(F)c(F)c1F)C(=O)C1CSC2(C)CCC(=O)N12 (stereo unspecified),12,-5,-3,4,1,0
O=C(NCCN1CCOCC1)c1cc(-c2ccc(Br)cc2)on1,1,-5,nt,3,0,-14
COc1ccc(Nc2nc(C(=O)NCCCN3CCOCC3)cs2)cc1,-9,83*,nt,6,8,14
Cc1nc(N2CCN(C)CC2)c2sc(=S)n(-c3ccccc3)c2n1,-23,-20,1,0,nt,8
CO[C@H]1CN(C)C(=O)c2cc(NC(=O)C3CC3)ccc2OC[C@H](C)N(C(=O)c2cccnc2)C[C@@H]1C,nt,nt,-2,-2,nt,-7
CC(C)Oc1ccc(CNC(=O)c2ccc3c(c2)N(C)CCS3)cc1,-3,12,1,-3,nt,2
O=C1CS/C(=N/N=C/c2ccco2)N1Cc1ccc(F)cc1,-19,90*,8,-2,-7,nt
O=C(CSc1n[nH]c(=O)[nH]c1=O)Nc1ccc(SC(F)F)cc1,20,99*,-6,-2,2,-2
Nc1cc(C(F)(F)F)ccc1NCCc1ccccn1,0,98*,5,2,-5,4
O=C(NNC(=S)Nc1ccccc1)c1ccc2ncccc2c1,0,78*,1,nt,-2,4
COc1cc(/C=C/C(=O)O)ccc1O,5,87*,1,0,nt,-19
CC(/C=C1\N=C(SCc2ccccc2Cl)SC1=O)=C\c1ccccc1,-16,99*,nt,4,-8,-5
C[C@@H]1CN([C@@H](C)CO)C(=O)c2cccc(NS(=O)(=O)c3cn(C)cn3)c2O[C@@H]1CN(C)Cc1ccc(C(F)(F)F)cc1,nt,nt,-3,-2,nt,-18
SMILES,NRP1-CendR mod,ALR inh,ERp5 block,PglD inh,PDI inh,ARNT-TACC3 inh
COc1cccc(-c2ccc3c(c2)O[C@H](CN(C)Cc2cncnc2)[C@H](C)CN([C@H](C)CO)S3(=O)=O)c1,nt,nt,4,0,nt,-4
O=C(NCC[C@H]1CC[C@@H](NC(=O)c2ccc3c(c2)OCO3)[C@H](CO)O1)Nc1cc(F)ccc1F,nt,nt,5,1,nt,5
COc1ccc(OC)c(C2CC(=O)N3CN(c4ccccc4F)CSC3=C2C#N)c1 (stereo unspecified),-17,79*,-7,10,nt,0
C[C@@H]1CCCCO[C@H](CN(C)Cc2ccncc2)[C@H](C)CN([C@H](C)CO)C(=O)c2cc(NC(=O)Nc3ccc(F)cc3)ccc2O1,nt,nt,nt,2,nt,2
CO[C@@H]1CN(C)C(=O)c2cc(NC(=O)C3CCC3)ccc2OC[C@@H](C)N(Cc2ccncc2)C[C@@H]1C,nt,nt,7,3,nt,-4
COc1ccc(/C=N/Nc2nc3ccccc3[nH]2)cc1OC,-7,99*,4,1,0,16
CN(C)c1ccc(/C=N/NC(=O)CCCO)cc1,-4,96*,7,nt,5,-6
Cc1cccc(Nc2nc(N)c([N+](=O)[O-])c(NCCO)n2)c1,6,-11,-2,nt,-2,-3
O=C(NCc1n[nH]c(=S)n1-c1ccc(Cl)c(Cl)c1)c1ccc(S(=O)(=O)N2CCCCC2)cc1,-2,89*,3,4,-3,0
CC1CN(S(=O)(=O)c2cccc(-c3cn4ccccc4n3)c2)CC(C)O1 (stereo unspecified),-17,-9,-1,3,-2,10
CC1CC(=O)Nc2ccc([N+](=O)[O-])cc2N1C (stereo unspecified),-1,7,nt,nt,1,-2
Oc1ccc(-c2[nH]nc(-c3ccccc3)c2-c2nc3ccccc3[nH]2)cc1,16,84*,nt,6,-6,-3
Cn1c(=O)c2[nH]c(CCNC(=O)c3ccccc3)nc2n(C)c1=O,18*,nt,4,nt,-15,0
Cc1ccc(-c2nc(SCC(=O)N(C)C3CCS(=O)(=O)C3)[nH]c2-c2ccc(C)cc2)cc1 (stereo unspecified),18,98*,nt,6,1,12
C[C@@H]1CN([C@H](C)CO)S(=O)(=O)c2ccc(C3=CCCCC3)cc2O[C@@H]1CN(C)C(=O)C1CCCCC1,nt,nt,16,4,nt,20
CC(C)Cn1cnc2c1c(=O)n(CC(=O)NC(=O)NC(C)(C)C)c(=O)n2Cc1ccccc1,18*,-2,3,-9,-1,-1
